Measured values from PubChem BioAssay (EPA / NIEHS).
Inconclusive results are not listed. Active and inactive are the calls of the source. The calls were made as follows, unless noted: active = hit-call score of the fitted dose curve at least 0.9, where 1 is the maximum; inactive = score below 0.9.

Legend:
[1] = CCTE_Mundy_HCI_Cortical_Synap_Neur_Matur_NeuriteSpotCountPerNeuriteLength: CCTE's Synaptogenesis and Neurite Maturation Assay in rat cortical cells for Neurite Spot Count per Neurite Length, Mundy Lab (AID 2284210)
Method in brief: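 Rat primary cortical cultures, glia arrested with AraC at DIV 5, were dosed with media change at DIV 7 and fixed at DIV 12. Synaptophysin puncta per MAP2-labelled neurite length were quantified by high-content imaging versus DMSO.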

[2] = CCTE_Mundy_HCI_Cortical_Synap_Neur_Matur_BPCount: CCTE's Synaptogenesis and Neurite Maturation Assay in rat cortical cells for Branch Point Count, Mundy Lab (AID 2284211)
Method in brief: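 Rat primary cortical cultures, AraC added DIV 5; chemicals dosed DIV 7 through DIV 12. Fixed cells stained for MAP2, synaptophysin and Hoechst; neurite branch points counted by automated high-content imaging, fitted relative to DMSO.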

[3] = CCTE_Mundy_HCI_Cortical_NOG_NeuriteCount: CCTE's Neurite Outgrowth Assay in rat cortical cells for Neurite Count, Mundy Lab (AID 2284212);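 also: cells fixed about two days after chemical exposure began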
Method in brief: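 Neurite number per cell from high-content imaging of betaIII-tubulin immunostaining, with Hoechst nuclear counterstain.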

[4] = CCTE_Mundy_HCI_Cortical_NOG_NeuriteLength: CCTE's Neurite Outgrowth Assay in rat cortical cells for Neurite Length, Mundy Lab (AID 2284213)
Method in brief: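 Neurite length was read by high-content imaging of βIII-tubulin-labelled neurites in rat primary cortical cultures. Activity was fitted relative to DMSO.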

[5] = CCTE_Mundy_HCI_Cortical_Synap_Neur_Matur_NeuriteLength: CCTE's Synaptogenesis and Neurite Maturation Assay in rat cortical cells for Neurite Length, Mundy Lab (AID 2284214)
Method in brief: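 Rat primary cortical cultures, AraC added DIV 5, dosed DIV 7 through DIV 12 […]. Fixed, MAP2/synaptophysin immunostained with Hoechst; neurite length by high-content imaging, fitted in positive direction versus DMSO.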

[6] = CCTE_Mundy_HCI_Cortical_Synap_Neur_Matur_SynapseCount: CCTE's Synaptogenesis and Neurite Maturation Assay in rat cortical cells for Synapse Count, Mundy Lab (AID 2284218)
Method in brief: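 Rat primary cortical cultures, AraC at DIV 5, chemical dosing DIV 7 to DIV 12 (288.33 h). Fixed cells stained for MAP2, synaptophysin and Hoechst; synapses per neuron counted by high-content imaging, loss of signal versus DMSO.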

[7] = CCTE_Mundy_HCI_Cortical_Synap_Neur_Matur_NeuriteCount: CCTE's Synaptogenesis and Neurite Maturation Assay in rat cortical cells for Neurite Count, Mundy Lab (AID 2284222);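 also: exposure from day 7 to day 12 in vitro with readout at day 12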
Method in brief: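 Chemical exposure runs DIV 7–12 in rat cortical cultures, glia suppressed by AraC at DIV 5; measurement is at DIV 12. Imaging-derived neurite counts are fitted against DMSO baseline.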

[8] = CCTE_Mundy_HCI_Cortical_Synap_Neur_Matur_CellBodySpotCount: CCTE's Synaptogenesis and Neurite Maturation Assay in rat cortical cells for Cell Body Spot Count, Mundy Lab (AID 2284223)
Method in brief: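 Chemicals were applied to AraC-treated rat primary cortical cells at DIV 7 and measured at DIV 12. Fixed cells were labelled for MAP2, synaptophysin and nuclei, and high-content imaging gave cell body synaptophysin spot counts per neuron relative to DMSO.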

[9] = UKN2_HCS_IMR90_cell_viability: Viability Assessment in the University of Konstanz (UKN) Leist Lab Neural Crest Cell Migration Assay in human induced IMR90 Pluripotent Stem Cells (UKN2) (AID 2284233);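 also: viability of neural crest cells differentiated from IMR90 iPSC measured by calcein-AM fluorescence imaging; cells exposed to compound for 24 h after a 24 h migration phase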
Method in brief: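 iPSC-derived (IMR90) neural crest cells seeded around silicone stoppers on PLO/laminin/fibronectin; after 24 h migration in N2-S with EGF/FGF, chemical added for 24 h. Calcein-AM/Hoechst stained 30 min, high-content imaged; bidirectional fit versus DMSO.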

[10] = CCTE_Mundy_HCI_Cortical_NOG_NeuronCount: CCTE's Neurite Outgrowth Assay in rat cortical cells for Neuron Count, Mundy Lab (AID 2284236; active = hit-call score of the fitted dose curve at least 0.9, where 1 is the maximum;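 also: neurons counted by imaging betaIII-tubulin and Hoechst stained cortical cells; cells exposed to compound for about 48 hours before fixation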)
Method in brief: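 Read-out: neuron number by high-content imaging of betaIII-tubulin (Alexa Fluor-488) and Hoechst-labelled rat primary cortical cells.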

[11] = CCTE_Mundy_HCI_Cortical_NOG_BPCount: CCTE's Neurite Outgrowth Assay in rat cortical cells for Branch Point Count, Mundy Lab (AID 2284237)
Method in brief: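 Measured 50.33 h after dosing, this morphology endpoint uses rat primary cortical cultures labelled for betaIII-tubulin. Branch points are quantified by high-content imaging, with DMSO as negative control and baseline.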

[12] = CCTE_Mundy_HCI_hNP1_Casp3_7: CCTE's Caspase-Glo 3/7 Assay in human neuroprogenitor cells for Apoptosis, Mundy Lab (AID 2284240)
Method in brief: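 Neuroepithelial-lineage stem cells from WA09 embryonic cells were treated with chemicals after 40–44 h of culture. Twenty-four hours later, caspase-3/7 activation was detected luminescently after a 30 min room-temperature reagent step, with DMSO as baseline.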

[13] = CCTE_Mundy_HCI_Cortical_Synap_Neur_Matur_NeuronCount: CCTE's Synaptogenesis and Neurite Maturation Assay in rat cortical cells for Neuron Count, Mundy Lab (AID 2284242; active = hit-call score of the fitted dose curve at least 0.9, where 1 is the maximum)
Method in brief: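 Rat primary cortical cells, AraC added at DIV 5, dosed with media change from DIV 7 to DIV 12. Fixed, Hoechst-stained and immunolabelled for MAP2 and synaptophysin; neuron number counted by high-content imaging, loss fitted versus DMSO.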

[14] = IUF_NPC2a_radial_glia_migration_120hr: Leibniz Research Institute for Environmental Medicine (IUF) 120-hour Neural Progenitor Cell Migration Assay for Radial Glia Migration (NPC2a) (AID 2284298)
Method in brief: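 Exposure of 0.3 mm primary hNPC spheres runs day 0 to 120 h with a half-volume medium change at day 3. Fixed cells get Hoechst staining; high-content analysis of nuclear positions yields radial glia migration distance per well, compared against DMSO controls.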

[15] = IUF_NPC2a_radial_glia_migration_72hr: Leibniz Research Institute for Environmental Medicine (IUF) 72-hour Neural Progenitor Cell Migration Assay for Radial Glia Migration (NPC2a) (AID 2284299)
Method in brief: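 Human fetal neural progenitor spheres (0.3 mm) plated on poly-D-lysine/laminin in N2 differentiation medium and exposed from day 0 at 7 concentrations; radial glia migration distance from sphere edge measured at 72 h on brightfield images, mean of four directions, vs DMSO.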

[16] = IUF_NPC2b_neuronal_migration_120hr: Leibniz Research Institute for Environmental Medicine (IUF) 120-hour Neural Progenitor Cell Migration Assay for Neuron Migration (NPC2b) (AID 2284300)
Method in brief: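 Fetal human NPC spheres migrate on PDL/laminin during 120 h compound treatment; neuronal migration distance, glia-normalized, scored versus DMSO control.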

[17] = IUF_NPC3_neuronal_differentiation_120hr: Leibniz Research Institute for Environmental Medicine (IUF) 120-hour Neuronal Differentiation Assay (NPC3) (AID 2284301)
Method in brief: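 Primary human fetal neural progenitor spheres (GW 16-19, 0.3 mm) plated on poly-D-lysine/laminin in N2 medium, exposed from day 0 for 120 h with half-medium refresh at day 3. TUBB3+ cells as percent of Hoechst nuclei in migration area; DMSO baseline.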

[18] = IUF_NPC4_neurite_length_120hr: Leibniz Research Institute for Environmental Medicine (IUF) 120-hour Neuronal Morphology Assay for Neurite Length (NPC4) (AID 2284302)
Method in brief: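 Human fetal cortex (GW 16-19) neural progenitor spheres, 0.3 mm, were plated on poly-D-lysine/laminin in N2 differentiation medium and exposed from day 0 for 120 h, half-feeding at day 3. Mean TUBB3+ neurite length (µm) came from skeletonized images, relative to DMSO.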

[19] = IUF_NPC5_oligodendrocyte_differentiation_120hr: Leibniz Research Institute for Environmental Medicine (IUF) 120-hour Oligodendrocyte Differentiation Assay (NPC5) (AID 2284304; active = hit-call score of the fitted dose curve at least 0.9, where 1 is the maximum;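 also: primary human fetal neural progenitor spheres plated to migrate and differentiate; share of O4-positive cells among Hoechst nuclei found by CNN image analysis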)
Method in brief: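 After plating on poly-D-lysine/laminin, fetal-derived hNPC spheres differentiated for 120 h at 37C in compound-containing N2 medium, refreshed by half on day 3. O4 immunostaining over Hoechst nuclei in the migration zone gave oligodendrocyte percentage relative to DMSO.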

[20] = IUF_NPC2-5_cytotoxicity_72hr: Cytotoxicity Assessment at 72 hours in the Leibniz Research Institute for Environmental Medicine (IUF) Neural Progenitor Cell Migration and Differentiation Assay for Cytotoxicity (NPC2-5) (AID 2284306; active = hit-call score of the fitted dose curve at least 0.9, where 1 is the maximum;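 also: LDH release into supernatant measured by resorufin fluorescence marking membrane damage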)
Method in brief: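 Human fetal (GW 16-19) neural progenitor spheres, 0.3 mm, plated on poly-D-lysine/laminin in N2 differentiation medium and exposed from day 0 to 7 concentrations plus solvent control (DMSO ≤0.1%). LDH-dependent resazurin-to-resorufin fluorescence in supernatant at 72 h.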

[21] = IUF_NPC2-5_cytotoxicity_120hr: Cytotoxicity Assessment at 120 hours in the Leibniz Research Institute for Environmental Medicine (IUF) Neural Progenitor Cell Migration and Differentiation Assay (NPC2-5) (AID 2284307; active = hit-call score of the fitted dose curve at least 0.9, where 1 is the maximum)
Method in brief: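 Membrane-integrity loss is quantified by LDH in supernatant after five days of exposure of migrating, differentiating human fetal NPC spheres; seven serially diluted concentrations are tested with DMSO kept at or below 0.1%.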

[22] = IUF_NPC2-5_cell_number_120hr: Cell Number Assessment at 120 hours in the Leibniz Research Institute for Environmental Medicine (IUF) Neural Progenitor Cell Migration and Differentiation Assay (NPC2-5) (AID 2284308);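 also: count of Hoechst-stained nuclei in migration zone around plated human neural progenitor spheres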
Method in brief: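 Seven-point serial dilutions plus solvent control were applied to plated 0.3 mm hNPC spheres at differentiation start, with medium half-replaced at day 3. Nuclei positive for Hoechst in the migration zone were enumerated at 120 h.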

[23] = IUF_NPC2-5_viability_120hr: Viability Assessment at 120 hours in the Leibniz Research Institute for Environmental Medicine (IUF) Neural Progenitor Cell Migration and Differentiation Assay (NPC2-5) (AID 2284312)
Method in brief: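 Human fetal (GW 16-19) neural progenitor spheres of 0.3 mm were plated on poly-D-lysine/laminin in N2 differentiation medium and exposed from day 0 for 120 h, with half-medium refresh at day 3. Viability was read as alamar blue resazurin-to-resorufin fluorescence against DMSO.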

Measured: outcome

CCc1ccccc1
inactive: all assays above
